Assay outcomes deposited in PubChem BioAssay by National Center for Advancing Translational Sciences (NCATS).
Rows were chosen to be rich in hits. Some 3% of all compounds tested hit in one or more screens of this group.
15-hLO inh – blocks human 15-lipoxygenase activity | Potency, µM (series often up to 57.1 µM), without a hit: at the highest dose activity change, negative = inhibition, usual class: inhibitors | purified 15hLO-1, xylenol orange hydroperoxide absorbance | 1.4% of 74,000 active | P16050 | AID 887; further: on the % scale 0 is the no-effect control and ±100 the full control effect; nearly all actives have a fitted effect of over 55% in size
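Compounds were preincubated 15 min at room temperature with 40 nM purified human enzyme (25 mM Hepes pH 7.5, 0.01% Triton X-100); 50 uM arachidonic acid reacted 6 min. Fe-xylenol orange detection, 30 min, absorbance ratio 573/405 nm.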
HEK293 cAMP cs – raises cAMP in parental HEK293 cells, TSHR agonist counter-screen; parental HEK293 CNG cAMP sensor, membrane potential fluorescence; Potency, µM (top dose mostly 57.1 µM), without a hit: at the highest dose activation, hits mostly activators; 2.5% of 73,000 active; further: % of control where 0% means no effect; nearly all actives have a fitted effect of over 55% in size
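Counterscreen for endogenous-receptor signalling: CNG-channel HEK 293 cells report cAMP rise by membrane depolarization. After 60 min dye equilibration with 100 uM RO 20-1724, compounds incubated 30 min before bottom-read fluorescence at 590 nm.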
TSHR ag – activates the human thyroid stimulating hormone receptor. P16473. HEK293-CNG-TSHR cells (CNG channel as cAMP sensor), membrane potential dye, cAMP. Potency, µM (series often up to 57.1 µM), inactives show at the highest dose activation, most hits filed as activators. 0.48% of 73,000 active. AID 926; active means well fitted activation curve with a large enough effect in the main read-out, with a control signal flat, not every such curve was filed as active; inconclusive means small, poorly fitted or top-dose-only effect, or a change in a side signal; inactive means no such curve, though single readings can be large or run the other way; % of control where 0% means no effect;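 further: the control signal comes from parental cells without the receptor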
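HEK 293 cells stably expressing TSHR and a cAMP-gated CNG channel; parental CNG-only cells as counterscreen. Cells preloaded 60 min with membrane potential dye plus 100 uM RO 20-1724, then compound 30 min; fluorescence read at 590 nm.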
Caspase-1 inhib – caspase-1 (human) inhibition, allosteric or competitive; P29466; Potency, µM (highest dose often 57.5 µM), for the others: top-dose activity change, negative = inhibition, hits mostly inhibitors; Caspase-1 enzyme, Ac-WEHD-AFC fluorogenic rate; 0.03% of 75,000 active;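 further: plate controls were vehicle for no effect and no substrate for full effect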
Target sequence (P29466 120-297 limits assumed): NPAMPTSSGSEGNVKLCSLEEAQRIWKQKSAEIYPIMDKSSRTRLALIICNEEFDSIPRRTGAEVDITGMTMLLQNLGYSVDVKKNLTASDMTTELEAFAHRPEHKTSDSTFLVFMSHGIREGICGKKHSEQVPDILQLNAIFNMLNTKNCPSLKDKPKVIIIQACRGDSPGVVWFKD
Target sequence (P29466 317-404 limits assumed): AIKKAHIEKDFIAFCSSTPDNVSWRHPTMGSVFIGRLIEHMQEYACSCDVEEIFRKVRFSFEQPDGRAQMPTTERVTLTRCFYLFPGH
Caspase-7 inhib – allosteric or competitive inhibitors of human caspase-7; recombinant caspase-7, Ac-DEVD-AFC fluorescence rate; Potency, µM (series often up to 57.5 µM), for inactives: at the top dose activity change, negative = inhibition, usual class: inhibitors; 0.02% of 75,000 active; AID 889; active means well fitted inhibition curve with a large enough effect in the main read-out, with a control signal flat, not every such curve was filed as active; inconclusive means small, poorly fitted or top-dose-only effect, or a change in a side signal; further: % of control where 0% means no effect
Target sequence (P55210 24-198 limits assumed): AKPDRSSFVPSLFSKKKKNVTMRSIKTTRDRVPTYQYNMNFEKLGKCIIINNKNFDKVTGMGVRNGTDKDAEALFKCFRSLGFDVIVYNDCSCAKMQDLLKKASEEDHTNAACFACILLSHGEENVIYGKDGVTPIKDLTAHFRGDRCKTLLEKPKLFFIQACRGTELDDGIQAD
Target sequence (P55210 207-303 limits assumed): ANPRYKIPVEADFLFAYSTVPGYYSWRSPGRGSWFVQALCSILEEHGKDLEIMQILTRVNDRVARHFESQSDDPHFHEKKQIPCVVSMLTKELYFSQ
15-hLO-2 inh – inhibitors of human 15-lipoxygenase 2 (ALOX15B) | purified 15hLO-2, xylenol orange hydroperoxide absorbance | 0.56% of 110,000 active | AID 881 | Potency, µM (series often up to 57.1 µM), for the others: at the highest dose activity change, negative = inhibition, most hits filed as inhibitors | O15296; further: on the % scale 0 is the no-effect control and ±100 the full control effect; nearly all actives have a fitted effect of over 60% in size
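Read-out: hydroperoxide product oxidises ferrous iron, measured as xylenol orange complex via the 573-to-405 nm absorbance ratio after 30 min. Reaction: 50 nM enzyme, 15 min compound preincubation, 45 uM arachidonic acid, 90 min RT, Hepes pH 7.5 with Triton X-100.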
Active calls of the source: *; ? = inconclusive; . = no result given; [ ] = dose if it differs, or a comment. Unless noted, the call rests on the fitted dose curve; in most records, active means well fitted curve in the direction sought with a large enough effect; inconclusive means small, poorly fitted or top-dose-only effect, or another doubt; inactive means no such curve, though single readings can be large; an effect the other way counts as inactive or inconclusive. Potency means the concentration at half of the fitted maximal effect.

SMILES	15-hLO inh	HEK293 cAMP cs	TSHR ag	Caspase-1 inhib	Caspase-7 inhib	15-hLO-2 inh
CNc1oc(-c2ccco2)nc1C#N	8%	5%	-1%	-1%	3%	-3%
C#CCCCO/N=C1/C[C@@H](O)[C@@H](O)[C@@H]2[C@@H]3C(=O)N(c4cccc(Oc5ccccc5)c4)C(=O)[C@H]3CC[C@H]12	-5%[11.4 µM]	6%[11.4 µM]	-1%[11.4 µM]	0%[11.5 µM]	4%[11.5 µM]	.
CCOc1ccc(OCCSc2nnnn2C2CCCCC2)cc1	-7%	20µM*	?	-3%	-3%	1%[2.29 µM]
CS(=O)(=O)Nc1cccc(-c2nc(NCc3cccnc3)c3ccccc3n2)c1	-10%	-1%	.	-1%	0%	5%
CCOC(=O)Cn1nnnc1CN(Cc1cccs1)Cc1cc2cc(C)cc(C)c2[nH]c1=O	.	.	.	.	.	21%
Cc1cccc(Cl)c1NC[C@H](O)CN1CCN(C)CC1	3%[11.4 µM]	0%[11.4 µM]	4%[11.4 µM]	0%[11.5 µM]	-1%[11.5 µM]	-3%[11.4 µM]
CCCNC(=O)OC[C@H]1O[C@@H](CCO/N=C\[C@@H](NS(=O)(=O)c2ccc(C)cc2)[C@H](C)/C=C\CC(=O)OC)C=C[C@@H]1Oc1ccc(OC)cc1	0%[11.4 µM]	13%[11.4 µM]	0%[11.4 µM]	-2%[11.5 µM]	-2%[11.5 µM]	.
Nc1nc(-c2cccnc2)cc(-c2cc(-c3cccnc3)nc(N)n2)n1	6%[11.4 µM]	-2%[11.4 µM]	-3%[11.4 µM]	-3%[11.5 µM]	-3%[11.5 µM]	-12%[11.4 µM]
CC(=O)Nc1cccc(Cn2cccn2)c1	1%	20µM*	?	1%	0%	2%
CCOC(=O)CCN(Cc1cccs1)S(=O)(=O)c1ccc(F)cc1	6%	13µM*	?	-2%	0%	-1%
N#CCCn1c(=O)c(-c2ccc(Cl)cc2)nc2cnc(N3CCOCC3)nc21	-7%	-9%	4%	.	?	-5%
Cc1ccc(C(=O)CSc2nnc(-c3ccco3)n2Cc2ccccc2)cc1	?	13µM*	?	-6%	-6%	-5%
CC(=O)N1CCN(c2ccc(NC(=O)c3ccc(C)cc3)cc2)CC1	.	.	.	.	.	1%
Cc1ccc2ccccc2c1CSc1nc(N)nc2c1ncn2CC(C)C	6%[11.4 µM]	14%[11.4 µM]	5%[11.4 µM]	1%[11.5 µM]	-2%[11.5 µM]	24%[11.4 µM]
CO[C@@H]1COC(=O)[C@H]2CCCN2C(=O)[C@@H](C)COC(=O)CCC[C@H]1C	-3%[11.4 µM]	3%[11.4 µM]	0%[11.4 µM]	0%[11.5 µM]	1%[11.5 µM]	.
CC(C)=CCC/C(C)=C/CC/C(C)=C/CC/C(C)=C/CC/C(C)=C/CC/C(C)=C/CC/C(C)=C/CC/C(C)=C/CC/C(C)=C/CO	-1%	.	.	1%	-1%	-5%
Cc1ccc(C)c2nc(N3CCCC3)c(C#N)cc12	13µM*	?	?	.	?	10%
Oc1ccc([C@@H]2CNCc3sccc32)cc1O	?	32µM*	?	-1%	0%	?
CCCc1cc(=O)oc2cc3oc(C)c(C)c3cc12	-12%	25µM*	?	-1%	-2%	0%
CC[C@]12CCCN3CCc4c(n(c5ccccc45)C(=O)C1)[C@H]32	-1%[25.6 µM]	.	.	2%	0%	3%
O=C(Nc1ccccc1)c1ccc2nc(-c3ccco3)c(-c3ccco3)nc2c1	6.3µM*	-9%	-7%	?	?	?
COC(=O)c1c(NC(=O)CN2CCN(Cc3ccc4c(c3)OCO4)CC2)sc(C)c1C	?	1.6µM*	?	1%	-4%	33%
Cc1sc(NC(=O)CSc2nnc(COc3ccccc3)n2C)c(C#N)c1C	-5%	6.3µM*	?	-3%	-2%	5%
Cc1ccc(-c2nnn(CC(=O)N(Cc3cccs3)C(C(=O)NC3CCCC3)c3ccco3)n2)o1 (stereo not drawn)	-7%	13µM*	?	-6%	-2%	?
COC(=O)[C@@]1(Cc2ccc(OC)cc2)[C@H]2c3cc(C(=O)N(C)C)n(Cc4ccc(C(F)(F)F)nc4)c3C[C@H]2CN1C(=O)c1ccccc1	.	6.3µM*	?	-2%	-5%	8%
SMILES	15-hLO inh	HEK293 cAMP cs	TSHR ag	Caspase-1 inhib	Caspase-7 inhib	15-hLO-2 inh
O=C(O)CCC(=O)c1ccc2c(c1)OCCO2	7%	20µM*	?	-1%	1%	3%
FC(F)(F)c1ccccc1-c1ccc2ncnc(NC3CC3)c2c1	0%	32µM*	?	-4%	-8%	6%
COc1ncc2nc(C)c(=O)n(Cc3ccc(F)cc3)c2n1	2%	?	?	-2%	-2%	-8%
Cc1ccc(S(=O)(=O)n2ccnc2)cc1C	5%	20µM*	?	-4%	1%	4%
Brc1ccccc1-c1nnc(COc2ncnc3c2cnn3-c2ccccc2)o1	2%	25µM*	?	-3%	-8%	-15%
Cc1cc(=O)oc2cc(OC3C=CC(C#CC(C)(C)C)OC3CO)ccc12 (stereo not drawn)	-2%[11.4 µM]	-2%[11.4 µM]	-5%[11.4 µM]	3%[11.5 µM]	0%[11.5 µM]	.
COc1ccc(CN(C)CC(=O)c2c(N)n(Cc3ccccc3)c(=O)n(C)c2=O)c(OC)c1	5%	?	?	2%	0%	16%
O=S(=O)(Nc1ccc2c(c1)OCO2)c1ccc(Br)s1	25µM*	0%	5%	1%	2%	-16%
O=C(c1ccc2c(c1)OCO2)[C@@H]1[C@@H]2C(=O)N(C3CCCCC3)C(=O)[C@@H]2C2c3ccccc3C=CN21 (stereo partly drawn)	16µM*	-4%	-20%	?	-22%	24%
COC(=O)NC(CC(C)=O)c1ccco1 (stereo not drawn)	9%[11.4 µM]	-2%[11.4 µM]	-3%[11.4 µM]	-1%[11.5 µM]	-1%[11.5 µM]	.
Cc1nc(SCC(=O)CC(=O)OC(C)C)c(C#N)c(C)c1C	?	?	?	-7%	-3%	19%[2.29 µM]
COC(=O)c1ccc(CC(=O)c2c(C)cc(O)cc2O)o1	25µM*	-1%	3%	-4%	-4%	4%
Cc1ccc(-c2cc(C(=O)NC3=NCCS3)c3cc(Br)ccc3n2)o1	13µM*	0%	-6%	-4%	-7%	?
CC(C)CO/N=C1/[C@H]2O[C@@H]2[C@@H](O)[C@H]2[C@H]1CCn1c(=O)n(C)c(=O)n12	10%[11.4 µM]	1%[11.4 µM]	-1%[11.4 µM]	-1%[11.5 µM]	1%[11.5 µM]	.
COc1ccccc1N1CCN(C(=O)CSc2nc(C)c(Cc3ccccc3)c(=O)[nH]2)CC1	-15%	25µM*	?	-5%	-5%	-8%
O=C(O)c1cc(O)c2c(c1)[C@H]([C@H]1c3cc(C(=O)O)cc(O)c3C(=O)c3c(O[C@@H]4OC(CO)C(O)C(O)C4O)cccc31)c1cccc(O[C@@H]3OC(CO)C(O)C(O)C3O)c1C2=O (stereo partly drawn)	13µM*	.	.	25µM*	10µM*	10µM*
Cc1ccc(O)c(N=CC2=C(O)c3ccccc3C2=O)c1	?	-5%	-20%	-8%	-15%	?
CCOC(=O)CSc1nc2ccc(N3CCOCC3)cc2c(=O)n1Cc1ccc2c(c1)OCO2	20µM*	-7%	4%	.	?	-10%
O=C(Nc1cccc2ccccc12)OC1C=CS(=O)(=O)C1 (stereo not drawn)	63%	32µM*	?	-2%	-2%	.
COc1ccc(CN(CCN(C)C)Cc2ccccc2)c(OC)c1	5%	13µM*	?	-4%	1%	13%
CCCCNc1nc(C)nc2c1nc(-c1ccccc1)n2CC1CCCN1CC (stereo not drawn)	8%	16µM*	?	2%	-1%	41%
